{"source": "PubChem BioAssay (NCATS)", "note": "Records with an inconclusive call do not appear. The source made the active and inactive calls. Calls come from the whole dose curve; as a rule, active = well fitted inhibition curve with a large enough effect; inconclusive = small, poorly fitted or top-dose-only effect; inactive = flat fitted curve, though single readings scatter. % is set by controls: 0 for no effect and ±100 for the full control effect."}
{"molecular_target": "Voltage-gated inwardly rectifying potassium channel KCNH2 (Homo sapiens) (UniProt Q12809)", "sequence (Q12809 whole entry, looked up)": "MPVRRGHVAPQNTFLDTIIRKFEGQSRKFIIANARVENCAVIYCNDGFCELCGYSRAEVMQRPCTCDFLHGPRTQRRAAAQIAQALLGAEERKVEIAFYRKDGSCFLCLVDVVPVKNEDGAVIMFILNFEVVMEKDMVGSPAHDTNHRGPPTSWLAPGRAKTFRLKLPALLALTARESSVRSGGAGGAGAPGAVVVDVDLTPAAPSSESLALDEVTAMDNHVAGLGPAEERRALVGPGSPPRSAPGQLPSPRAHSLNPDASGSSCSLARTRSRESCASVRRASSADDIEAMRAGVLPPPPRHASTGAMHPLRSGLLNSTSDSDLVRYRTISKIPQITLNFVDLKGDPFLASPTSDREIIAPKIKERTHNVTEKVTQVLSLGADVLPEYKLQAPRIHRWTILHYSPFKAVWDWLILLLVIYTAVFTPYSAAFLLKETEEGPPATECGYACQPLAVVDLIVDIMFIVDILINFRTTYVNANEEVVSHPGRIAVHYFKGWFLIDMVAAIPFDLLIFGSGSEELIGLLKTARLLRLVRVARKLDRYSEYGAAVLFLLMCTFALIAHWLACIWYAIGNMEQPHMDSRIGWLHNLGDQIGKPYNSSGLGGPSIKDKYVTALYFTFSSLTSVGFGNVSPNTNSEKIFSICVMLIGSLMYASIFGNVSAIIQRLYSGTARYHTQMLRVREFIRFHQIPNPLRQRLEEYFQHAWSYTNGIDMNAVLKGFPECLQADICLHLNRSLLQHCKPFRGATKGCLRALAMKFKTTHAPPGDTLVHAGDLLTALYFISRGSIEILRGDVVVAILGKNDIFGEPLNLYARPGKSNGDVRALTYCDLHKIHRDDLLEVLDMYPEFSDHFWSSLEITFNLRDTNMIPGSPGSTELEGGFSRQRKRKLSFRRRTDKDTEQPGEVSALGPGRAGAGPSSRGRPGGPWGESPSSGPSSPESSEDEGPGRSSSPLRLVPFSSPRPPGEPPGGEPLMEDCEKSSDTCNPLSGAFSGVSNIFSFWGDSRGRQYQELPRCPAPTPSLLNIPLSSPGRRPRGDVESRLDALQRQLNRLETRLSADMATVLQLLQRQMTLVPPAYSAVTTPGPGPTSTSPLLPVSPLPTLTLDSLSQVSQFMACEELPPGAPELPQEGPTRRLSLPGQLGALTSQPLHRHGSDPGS", "experiment": "qHTS Assay for Small Molecule Inhibitors of the Human hERG Channel Activity (AID 588834);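 note: top concentration of the series differs between compounds; lower thallium flux fluorescence means stronger hERG block; nearly all actives have a fitted effect of over 50% in size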", "details": "U2OS BacMam hERG, FluxOR thallium flux fluorescence; series mostly up to 92.2 µM; activity change, negative = inhibition: at the top concentration", "excerpt": "NIH Chemical Genomics Center [NCGC]\nNational Institutes of Environmental Health Sciences [NIEHS]\nNational Toxicology Program [NTP]\nWe have developed a 1536-well cell-based assay for quantitative high throughput screening (qHTS) to determine in vitro hERG channel blockage as a measure of cardio toxicity with small molecules. This particular assay uses the U2OS cell line which is derived from human osteosarcoma.\nNCGC Assay Protocol Summary:\nHERG assay (FluxORTM thallium flux assay) was initially developed by Invitrogen/Molecular Probes, and then miniaturized into 1536-well plate in a homogeneous format by NCGC. This assay measures the activity of potassium channel using thallium dye (FluxOR) flux as surrogate measurement for potassium into the cells with a FDSS-7000 kinetic plate reader (Hamamatsu Corp., Hamamatsu City, Japan). The hERG ion channel is transduced into mammalian cells (U2OS) using a baculovirus (Bacmam) construct harboring the hERG K+ ion channel. So far we screened LOPAC1280 library (Sigma), the NTP collection of 1408 compounds, and the NCGC Pharmaceutical Collection (NPC), in which many well defined HERG blockers are present. The rank order potencies of many of these compounds are similar to that of other HERG assays (membrane potential, Rb+ flux, patch clamp, etc). This quick and homogeneous assay is also found to be sensitive, specific, and robust.\nUsing the FluxORTM thallium flux assay, the activity of potassium channel using thallium dye (FluxOR) flux as surrogate measurement for potassium into the cells was measured in the U2OS cell line transduced with hERG K+ ion channel using a baculovirus (Bacmam) using Opti-MEM medium (Invitrogen) containing 2% fetal calf serum (FCS, HyCone) following loading buffer addition, compound treatment for around 10 minutes and finally adding stimulation buffer. The assay was performed in black clear Kalypsys 1536-well plates. In the screen, Astemizole was used as positive controls. Library compounds were measured for their ability to cause hERG channel blockage in the cell line, as reflected by a decrease in fluorescence intensity, in a concentration-dependent manner. […] AC50 values were determined from concentration-response data modeled with the standard Hill equation.\nqHTS protocol for hERG-U2OS cellular assay\n[Step] [Parameter] [Value] [Description]\n1. Day 1: Replace medium in 70-80% confluent T225 flask with 2.5 mL of hERG-BacMam virus plus 12.5 mL of phosphate buffered saline (PBS) (corresponding roughly to a multiplicity of infection ratio of 100 virus particles/cell)\n2. Incubation: 4 hrs @ room Temperature in Dark\n3. Reagent; Remove virus; wash once with 25 ml DPBS\n4. Reagent; 35 ml culture medium\n5. Incubation; 37 °C overnight\n6. Day2: Reagent; 3 uL; 2000 U2OS cells/well\n7. Time; 4 hr; 37 °C incubation\n8. Loading buffer; 1 uL; 0.7X;\n9. Incubation: 1hr @ RT in Dark.\n12. Time; 10min; 37 °C incubation\n13. Read fluorescence Intensity on FDSS for 10 Sec with 1 sec interval\n14. Reagent; 1 uL; stimulation buffer\n15. Read fluorescence Intensity on FDSS for 2 min with 1 sec interval\n16. Detection; Fluorescence Intensity; FDSS"}
{"smiles": "NC(N)=S", "activity change, negative = inhibition": "-5.88% (inactive)"}
{"smiles": "Cc1ccc(Cl)cc1", "activity change, negative = inhibition": "-2.7% (inactive)"}
{"smiles": "CC/C(C)=N/O", "activity change, negative = inhibition": "3.91% (inactive)"}
{"smiles": "C=CCCCC", "activity change, negative = inhibition": "-2.26% (inactive)"}
{"smiles": "CCN(C(=O)N(CC)c1ccccc1)c1ccccc1", "activity change, negative = inhibition": "-0.375% (inactive)"}
{"smiles": "Nc1c(Cl)cc(Cl)cc1Cl", "activity change, negative = inhibition": "-19.3% (inactive)"}
{"smiles": "O=C1OC(=O)c2cc([N+](=O)[O-])ccc21", "activity change, negative = inhibition": "10.9% (inactive)"}
{"smiles": "COc1ccc(N=[N+]([O-])c2ccc(OC)cc2)cc1", "activity change, negative = inhibition": "3.88% (inactive)"}
{"smiles": "Cc1c(N)cccc1N", "activity change, negative = inhibition": "-1.66% (inactive)"}
{"smiles": "CC(=O)c1nccs1", "activity change, negative = inhibition": "7.3% (inactive)"}
{"smiles": "Cc1cc(C)c(N)cc1C", "activity change, negative = inhibition": "6.83% (inactive)"}
{"smiles": "Cc1c(C(=O)O)cccc1[N+](=O)[O-]", "activity change, negative = inhibition": "3.33% (inactive)"}
{"smiles": "S=C([S-])NCCNC(=S)[S-].[Zn+2]", "activity change, negative = inhibition": "-24.6% (inactive)"}
{"smiles": "C/C(C=O)=C/c1ccccc1", "activity change, negative = inhibition": "4.21% (inactive)"}
{"smiles": "CCC(C)(C)C", "activity change, negative = inhibition": "16.3% (inactive)"}
{"smiles": "C=C(C)C(=O)OC", "activity change, negative = inhibition": "7.04% (inactive)"}
{"smiles": "CCCCCCCCC", "activity change, negative = inhibition": "0.677% (inactive)"}
{"smiles": "CCOCCO", "activity change, negative = inhibition": "-0.0876% (inactive)"}
{"smiles": "CN(C)CCCCl", "activity change, negative = inhibition": "-1.13% (inactive)"}
{"smiles": "c1ccc2[nH]cnc2c1", "activity change, negative = inhibition": "-0.621% (inactive)"}
{"smiles": "CC(=O)c1cc(C)oc1C", "activity change, negative = inhibition": "0.758% (inactive)"}
{"smiles": "ON=C1CCCCC1", "activity change, negative = inhibition": "-1.99% (inactive)"}
{"smiles": "Cc1ccccc1C#N", "activity change, negative = inhibition": "-3.49% (inactive)"}
{"smiles": "C=Cc1ccccn1", "activity change, negative = inhibition": "-2.73% (inactive)"}
{"smiles": "C=CCCC", "activity change, negative = inhibition": "5.59% (inactive)"}
{"smiles": "CCCCC(=O)N(C)C", "activity change, negative = inhibition": "1.21% (inactive)"}
{"smiles": "O=C(O)c1ccc(Cl)cc1Cl", "activity change, negative = inhibition": "-4.71% (inactive)"}
{"smiles": "Nc1nc(CC(=O)O)cs1", "activity change, negative = inhibition": "3.56% (inactive)"}
{"smiles": "C=CCCCCCCC=C", "activity change, negative = inhibition": "-17.8% (inactive)"}
{"smiles": "CCC1CO1", "note": "(stereo not given)", "activity change, negative = inhibition": "-5.34% (inactive)"}
{"smiles": "COc1ccc(N)c(C)c1", "activity change, negative = inhibition": "3.04% (inactive)"}
{"smiles": "CCCC(C)CO", "note": "(stereo not given)", "activity change, negative = inhibition": "2.61% (inactive)"}
{"smiles": "Nc1cc(Cl)c([N+](=O)[O-])cc1O", "activity change, negative = inhibition": "-2.79% (inactive)"}
{"smiles": "COc1ccc(N)c(OC)c1", "activity change, negative = inhibition": "7.59% (inactive)"}
{"smiles": "CCCCOCCOCCSC#N", "activity change, negative = inhibition": "-1.57% (inactive)"}
{"smiles": "C=Cc1ccccc1C=C", "activity change, negative = inhibition": "-0.0177% (inactive)"}
{"smiles": "O=Cc1c(Cl)cccc1Cl", "activity change, negative = inhibition": "-16.8% (inactive)"}
{"smiles": "BrC(Br)C(Br)Br", "activity change, negative = inhibition": "14.5% (inactive)"}
{"smiles": "Nc1cc(S(=O)(=O)O)ccc1O", "activity change, negative = inhibition": "-1.22% (inactive)"}
{"smiles": "CC(CCl)OC(C)CCl", "note": "(stereo not given)", "activity change, negative = inhibition": "0.229% (inactive)"}
